# Counter-ions that a name gives are not always drawn. ± gives the standard deviation of the averaged measurements.
# Experiments:
# [1] = test system: Saccharomyces cerevisiae BY4741 SeMeCo community; assay: z-score of prototroph abundance vs DMSO median; higher = larger share of this subpopulation than in DMSO controls; settings: 10 µM; 24 h; SM minimal medium; subpopulation (auxotrophy): Prototroph
# In short: (§1)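 Scoring was based on each subpopulation's abundance, expressed as a z-score against the vehicle-well median. A Saccharomyces cerevisiae BY4741 community with four plasmids, each restoring one auxotrophy and encoding a distinct fluorescent protein, was pre-grown overnight to OD600 1.0, diluted to 0.3, and added at 70 µl to 384-well plates acoustically predosed with library drugs (10 µM final). It then grew 24 h in minimal SM medium before paraformaldehyde fixation and automated confocal microscopy, with single-auxotroph fluorescent strains setting thresholds and autofluorescence correction.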
# [2] = test system: Saccharomyces cerevisiae BY4741 SeMeCo community; assay: z-score of subpopulation abundance vs DMSO median, subpopulation auxotrophic for M; higher = larger share of this subpopulation than in DMSO controls; settings: 10 µM; 24 h; SM minimal medium; subpopulation (auxotrophy): M
# In short: as §1
# [3] = test system: Saccharomyces cerevisiae BY4741 SeMeCo community; assay: z-score of subpopulation abundance vs DMSO median, subpopulation auxotrophic for L; higher = larger share of this subpopulation than in DMSO controls; settings: 10 µM; 24 h; SM minimal medium; subpopulation (auxotrophy): L
# In short: as §1
# [4] = test system: Saccharomyces cerevisiae BY4741 SeMeCo community; assay: z-score of subpopulation abundance vs DMSO median, subpopulation auxotrophic for U; higher = larger share of this subpopulation than in DMSO controls; settings: 10 µM; 24 h; SM minimal medium; subpopulation (auxotrophy): U
# In short: as §1
# [5] = test system: Saccharomyces cerevisiae BY4741 SeMeCo community; assay: z-score of subpopulation abundance vs DMSO median, subpopulation auxotrophic for H; higher = larger share of this subpopulation than in DMSO controls; settings: 10 µM; 24 h; SM minimal medium; subpopulation (auxotrophy): H
# In short: as §1
# [6] = test system: Saccharomyces cerevisiae BY4741 SeMeCo community; assay: z-score of subpopulation abundance vs DMSO median, subpopulation auxotrophic for LU; higher = larger share of this subpopulation than in DMSO controls; settings: 10 µM; 24 h; SM minimal medium; subpopulation (auxotrophy): LU
# In short: as §1
# [7] = test system: Saccharomyces cerevisiae BY4741 SeMeCo community; assay: z-score of subpopulation abundance vs DMSO median, subpopulation auxotrophic for LM; higher = larger share of this subpopulation than in DMSO controls; settings: 10 µM; 24 h; SM minimal medium; subpopulation (auxotrophy): LM
# In short: as §1
# [8] = test system: Saccharomyces cerevisiae BY4741 SeMeCo community; assay: z-score of subpopulation abundance vs DMSO median, subpopulation auxotrophic for HM; higher = larger share of this subpopulation than in DMSO controls; settings: 10 µM; 24 h; SM minimal medium; subpopulation (auxotrophy): HM
# In short: as §1
# [9] = test system: Saccharomyces cerevisiae BY4741 SeMeCo community; assay: z-score of subpopulation abundance vs DMSO median, subpopulation auxotrophic for HU; higher = larger share of this subpopulation than in DMSO controls; settings: 10 µM; 24 h; SM minimal medium; subpopulation (auxotrophy): HU
# In short: as §1
# [10] = test system: Saccharomyces cerevisiae BY4741 SeMeCo community; assay: z-score of subpopulation abundance vs DMSO median, subpopulation auxotrophic for UM; higher = larger share of this subpopulation than in DMSO controls; settings: 10 µM; 24 h; SM minimal medium; subpopulation (auxotrophy): UM
# In short: as §1
# [11] = test system: Saccharomyces cerevisiae BY4741 SeMeCo community; assay: z-score of subpopulation abundance vs DMSO median, subpopulation auxotrophic for HLM; higher = larger share of this subpopulation than in DMSO controls; settings: 10 µM; 24 h; SM minimal medium; subpopulation (auxotrophy): HLM
# In short: as §1
# [12] = test system: Saccharomyces cerevisiae BY4741 SeMeCo community; assay: z-score of subpopulation abundance vs DMSO median, subpopulation auxotrophic for HUM; higher = larger share of this subpopulation than in DMSO controls; settings: 10 µM; 24 h; SM minimal medium; subpopulation (auxotrophy): HUM
# In short: as §1
# [13] = test system: Saccharomyces cerevisiae BY4741 SeMeCo community; assay: mean cell size (pixel area) (pixels); higher = larger cells; settings: 10 µM; 24 h; SM minimal medium
# In short: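 Drug was acoustically predosed into 384-well plates to a final 10 µM in SM medium, and each well received 70 µl of Saccharomyces cerevisiae BY4741 diluted to OD600 = 0.3 from an overnight preculture at OD600 = 1.0. This four-plasmid fluorescent community carries one fluorescent marker per plasmid, and each plasmid complements one auxotrophy. After 24 h, the cells were fixed with paraformaldehyde and imaged by automated confocal microscopy, and Harmony analysis yielded mean cell pixel area per well. Each value is averaged over 3 replicates. Same SeMeCo high-content imaging drug screen: Selleck FDA-approved drugs at 10 µM, 24 h in SM medium, 384-well plates, 3 replicates.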
# [14] = test system: Saccharomyces cerevisiae BY4741 SeMeCo community; assay: z-score of subpopulation abundance vs DMSO median, subpopulation auxotrophic for HL; higher = larger share of this subpopulation than in DMSO controls; settings: 10 µM; 24 h; SM minimal medium; subpopulation (auxotrophy): HL
# In short: as §1
# [15] = test system: Saccharomyces cerevisiae BY4741 SeMeCo community; assay: z-score of subpopulation abundance vs DMSO median, subpopulation auxotrophic for HLUM; higher = larger share of this subpopulation than in DMSO controls; settings: 10 µM; 24 h; SM minimal medium; subpopulation (auxotrophy): HLUM
# In short: as §1
# [16] = test system: Saccharomyces cerevisiae BY4741 SeMeCo community; assay: z-score of subpopulation abundance vs DMSO median, subpopulation auxotrophic for LUM; higher = larger share of this subpopulation than in DMSO controls; settings: 10 µM; 24 h; SM minimal medium; subpopulation (auxotrophy): LUM
# In short: as §1
SMILES,z-score of prototroph abundance [1],z-score of subpopulation abundance [2],z-score of subpopulation abundance [3],z-score of subpopulation abundance [4],z-score of subpopulation abundance [5],z-score of subpopulation abundance [6],z-score of subpopulation abundance [7],z-score of subpopulation abundance [8],z-score of subpopulation abundance [9],z-score of subpopulation abundance [10],z-score of subpopulation abundance [11],z-score of subpopulation abundance [12],mean cell size [13],z-score of subpopulation abundance [14],z-score of subpopulation abundance [15],z-score of subpopulation abundance [16]
CCN1CCN(C(=O)N[C@@H](C(=O)N[C@@H]2C(=O)N3C(C(=O)O)=C(CSc4nnnn4C)CS[C@H]23)c2ccc(O)cc2)C(=O)C1=O [Cefoperazone],0.07,0.6,0.4,-0.72,0.43,-0.39,1.36,0.3,-0.48,0.26,0.34,-0.49,–,–,–,–
COc1nc2ccc(Br)cc2cc1[C@@H](c1ccccc1)[C@@](O)(CCN(C)C)c1cccc2ccccc12 [Bedaquiline fumarate],-1.58,-0.55,-0.13,0.97,1.1,0.86,0.49,0.33,1.44,4.1,-0.14,–,11.2 ± 0.16,0.4,1.29,–
CO[C@H]1C[C@@H]2CC[C@@H](C)[C@@](O)(O2)C(=O)C(=O)N2CCCC[C@H]2C(=O)O[C@H]([C@H](C)C[C@@H]2CC[C@@H](OCCO)[C@H](OC)C2)CC(=O)[C@H](C)/C=C(\C)[C@@H](O)[C@@H](OC)C(=O)[C@H](C)C[C@H](C)/C=C/C=C/C=C/1C [Everolimus (RAD001)],-18.1,-1.38,-0.87,2.5,15.9,2.59,–,22.4,27.1,12.8,19,32.4,14.17 ± 0.11,12.2,24,12.4
CCC(C)(C)C(=O)O[C@H]1C[C@@H](C)C=C2C=C[C@H](C)[C@H](CC[C@@H]3C[C@@H](O)CC(=O)O3)[C@H]21 [Simvastatin],-1.66,-0.68,-0.13,0.43,0.79,1.71,-0.1,2.47,1.53,–,3.79,1.9,–,1.65,2.55,1.33
N[C@@H]1CCCCN(c2c(F)cc3c(=O)c(C(=O)O)cn(C4CC4)c3c2Cl)C1 [Besifloxacin HCl],-0.33,-0.11,0.15,0.87,0.1,0.95,0.38,-0.14,0.44,-0.28,0.44,-0.3,12 ± 0.16,-0.33,–,-0.19
Oc1c(I)cc(I)c2cccnc12 [Diiodohydroxyquinoline],-3.05,-0.3,0.99,2.25,2.75,3.93,0.38,2.21,–,0.65,2.46,1.2,12.1 ± 0.48,2.9,–,2.87
CCCCCCCN(CC)CCCC(O)c1ccc(NS(C)(=O)=O)cc1 (stereo not given) [Ibutilide Fumarate],0.2,-0.42,-0.88,0.93,0.34,0.14,–,0.11,0.97,0.25,-0.14,0.49,12.5 ± 0.2,-0.89,-0.72,0.19
CCN(CC)CCNC(=O)c1cc(S(C)(=O)=O)ccc1OC [Tiapride Hydrochloride],-1.37,0.16,0.96,–,0.23,1.17,–,0.84,0.47,0.43,3.15,0.14,12.36 ± 0.12,–,2.52,0.9
O=[N+]([O-])c1ccc(O)c2ncccc12 [Nitroxoline],-16.6,1.38,-0.84,-2.48,9.75,12.2,4.84,27.9,16.3,–,65.9,–,13.6 ± 0.5,22.6,36.6,11
Cc1ccsc1/C=C/C1=NCCCN1C [Morantel tartrate],–,0.85,-1.36,0.23,-1.74,0.13,-0.48,-0.19,0.3,0.1,-0.2,-0.08,12.28 ± 0.098,–,–,–
CC(C)(C)C1CCC(CC2=C(O)c3ccccc3C(=O)C2=O)CC1 (stereo not given) [Buparvaquone],-0.85,2.2,0.5,-0.95,-0.05,0.03,0.78,1.55,–,0.54,0.05,0.83,–,-0.13,–,0.35
Clc1ccc(COC(Cn2ccnc2)c2ccc(Cl)cc2Cl)c(Cl)c1 (stereo not given) [Miconazole],-9.47,-7.11,-2.13,2.67,27.8,4.36,-1.8,0.94,22.4,–,12.2,6.04,–,7.22,9.68,–
COc1ncnc(NS(=O)(=O)c2ccc(N)cc2)c1OC [Sulfadoxine],-0.71,-0.15,-0.42,–,-0.14,0.85,-0.89,-0.26,–,0.98,0.02,1.04,12.47 ± 0.085,0.34,–,-0.34
CN1C2CCCC1CC(NC(=O)c1nn(C)c3ccccc13)C2 (stereo not given) [Granisetron HCl],-0.01,-0.02,0.65,-1.1,1.08,-0.06,0.45,–,-0.52,-0.36,-0.26,0.03,11.8 ± 0.16,0.42,-0.37,–
Nc1ccc(S(=O)(=O)Nc2ccccn2)cc1 [Sulfapyridine],0.95,0.24,-0.23,-0.03,–,-0.25,–,-0.46,-0.55,-0.75,-0.9,-0.97,12.2 ± 0.13,-0.68,-0.89,-0.73
